# Data published in PubChem BioAssay AID720594 (Broad Institute, 2013).
# Potency and affinity values are given separately. Active and inactive are the calls of the source.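 Rule for the calls: active = falling ATP light signal with a fitted half-maximal concentration at most twice the highest valid tested dose; inconclusive = flat fit with moderate signal loss, or poor fit; inactive = the rest.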
# Assay: ATP-based viability loss in HepG2 cells – cell-based, CellTiter-Glo luminescence, dry powder, set 3, cytotoxicity control, dose response (AID 720594)
# Conditions: 72 h; series mostly up to 26 µM; activity change, negative = cytotoxicity: at the top concentration
SMILES,"activity change, negative = cytotoxicity",outcome
CC1CC(C)CN(S(=O)(=O)c2ccc(C(=O)Nc3nnc(C4=COCCO4)o3)cc2)C1 (stereo not drawn),-19.5% (inactive),–
O=C(Nc1nc(-c2ccncc2)cs1)c1ccco1,-15.6% (inactive),–
Cc1nnc(NC(=O)c2ccc(S(=O)(=O)N3CCCCC3)cc2)o1,-22% (inactive),–
CC1CCN(S(=O)(=O)c2ccc(C(=O)Nc3nnc(-c4ccco4)o3)cc2)CC1,-19.9% (inactive),–
O=C(CSc1n[nH]c(-c2ccccn2)n1)Nc1ccc(Cl)cc1,-14.9% (inactive),–
CC(C)Cc1nnc(NC(=O)c2cccc(S(=O)(=O)N3CCOCC3)c2)s1,-14.8% (inactive),–
COC(=O)c1ccc(NC(=O)CSc2ccc(-c3ccccn3)nn2)cc1,-20.2% (inactive),–
Cc1ccc(C(=O)Nc2nc(-c3ccccn3)cs2)cc1S(=O)(=O)N1CCOCC1,-14.4% (inactive),–
CC1CCN(S(=O)(=O)c2ccc(C(=O)Nc3nnc(-c4ccno4)o3)cc2)CC1,-22.9% (inactive),–
CC1CCN(S(=O)(=O)c2ccc(C(=O)Nc3nnc(-c4ccccn4)o3)cc2)CC1,-20.6% (inactive),–
O=C(Nc1nnc(C2=COCCO2)o1)c1ccc(S(=O)(=O)N2CCCCC2)cc1,-11.9% (inactive),–
O=C(Nc1nnc(-c2ccc(F)cc2)o1)c1ccc(S(=O)(=O)N2CCCCC2)cc1,-25.7% (inactive),–
CCCCC(=O)NC(c1ccco1)c1ccc2cccnc2c1O (stereo not drawn),-22.8% (inactive),–
O=C(CSc1ccc(-c2ccccn2)nn1)Nc1ccccc1,-17.6% (inactive),–
O=C(Nc1nc(-c2ccccn2)cs1)c1ccco1,-7.91% (inactive),–
O=C(CSc1ccc(-c2ccccn2)nn1)N1CCCC1,-17.5% (inactive),–
O=C(Cc1ccccc1)NC(c1ccco1)c1ccc2cccnc2c1O (stereo not drawn),-14.6% (inactive),–

SMILES,"activity change, negative = cytotoxicity",outcome
Cc1ccc(C(=O)Nc2nc(-c3ccccc3)cs2)o1,-10.1% (inactive),–
Nc1nc(-c2ccccn2)nc(N)c1Cc1ccc(Cl)cc1Cl,1.32% (inactive),–
Cc1ccc(S(=O)(=O)CCc2nnc(NC(=O)c3ccccc3)s2)cc1,-8.3% (inactive),–
O=C(Nc1nc(-c2ccncc2)cs1)c1cccc(S(=O)(=O)N2CCOCC2)c1,-10.9% (inactive),–
Cc1ccc(C(=O)Nc2nc(-c3ccccn3)cs2)o1,-17.6% (inactive),–
CC(C)CC(=O)NC(c1cccs1)c1ccc2cccnc2c1O (stereo not drawn),14.7% (inactive),–
FC(F)(F)c1cc(-c2nn[nH]n2)cc(C(F)(F)F)c1,-19.7% (inactive),–
O=C(CSc1ccc(-c2ccccn2)nn1)NC1CCCCC1,-18.9% (inactive),–
CCc1cc2c(=O)[nH]c(-c3ccccn3)nc2s1,15.8% (inactive),–
COC(=O)Cc1cc(=O)n(-c2nc3ccccc3[nH]2)[nH]1,-21.4% (inactive),–
CC1CCN(S(=O)(=O)c2ccc(C(=O)Nc3nnc(C4CC4)o3)cc2)CC1,-15.2% (inactive),–
Cc1c(C(=O)N(C)C)sc2nc(-c3ccccn3)[nH]c(=O)c12,-21% (inactive),–
O=C(CSc1ccc(-c2ccccn2)nn1)Nc1nccs1,-13.9% (inactive),–
c1ccc(-c2nc(-c3ccncc3)n[nH]2)nc1,–,inactive
Cc1cccc(NC(=O)CSc2ccc(-c3ccccn3)nn2)c1C,4.57% (inactive),–
O=C(Nc1nc(-c2ccccn2)cs1)c1ccc(S(=O)(=O)N2CCOCC2)cc1,-3.41% (inactive),–
